Compound activity from PubChem.
WRN inhibitor – WRN helicase (human) inhibition | Q14191 | WRN helicase unwinding, fluorescent forked duplex, kinetic | Potency, µM (doses to about 114 µM), for the others: at the top dose activity change, negative = inhibition, most hits filed as inhibitors | 0.46% of 360,000 active; note: % is set by controls: 0 for no effect and ±100 for the full control effect; nearly all actives have a fitted effect of over 55% in size
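Primary qHTS, 1536-well format. 20 nM WRN + compound, 15 min RT; start with 100 nM forked fluorophore/quencher duplex, 2 mM ATP (final); kinetic read ex 525/em 598 nm.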
POLI inh – DNA polymerase iota (human) inhibition; Q9UNA4; Pol iota fluorescent replication assay, 10 min; Potency, µM (doses to about 115 µM), for the others: top-dose activity, negative = inhibition, hits mostly inhibitors; 1% of 390,000 active; AID 588590
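Fluorescent replication assay read twice, at 0 min and 10 min after adding 50 nM (final) substrate. Enzyme (10 nM) and compounds were first incubated 15 min at room temperature; enzyme-free buffer wells were negative controls.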
Pol kappa inh – blocks human DNA polymerase kappa activity | purified Pol kappa, fluorescent DNA synthesis assay, 10 min | AID 588579 | Q9UBT6 | Potency, µM (series often up to 107 µM), inactives show at the top dose activity, negative = inhibition, actives largely listed as inhibitors | 0.53% of 400,000 active; note: % is set by controls: 0 for no effect and ±100 for the full control effect
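Pol kappa 10 nM + cpd, 15 min RT; start w/ substrate 50 nM final; fluorescence kinetic read, 0 and 10 min. Neg ctrl: buffer, no enzyme.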
FEN1 inh – human FEN1 inhibition; P39748; AID 588795; Recombinant FEN1 flap cleavage, fluorescence, 15 min; 0.35% of 390,000 active; Potency, µM (series often up to 114 µM), without a hit: at the top dose activity change, negative = inhibition, most hits filed as inhibitors; note: % is set by controls: 0 for no effect and ±100 for the full control effect; nearly all actives have a fitted effect of over 65% in size
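Nuclease activity of 10 nM FEN1 was measured after 15 min of room-temperature exposure to titrated compounds, by adding 50 nM flap substrate and reading plates at 0 and 15 min.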
POLH inh – blocks human DNA polymerase eta activity | recombinant Pol eta, fluorescent DNA replication assay | Potency, µM (series often up to 114 µM), for the others: at the top dose activity change, negative = inhibition, actives largely listed as inhibitors | Q9Y253 | 1.2% of 390,000 active; note: % is set by controls: 0 for no effect and ±100 for the full control effect
Target sequence (Q9Y253 whole entry, looked up): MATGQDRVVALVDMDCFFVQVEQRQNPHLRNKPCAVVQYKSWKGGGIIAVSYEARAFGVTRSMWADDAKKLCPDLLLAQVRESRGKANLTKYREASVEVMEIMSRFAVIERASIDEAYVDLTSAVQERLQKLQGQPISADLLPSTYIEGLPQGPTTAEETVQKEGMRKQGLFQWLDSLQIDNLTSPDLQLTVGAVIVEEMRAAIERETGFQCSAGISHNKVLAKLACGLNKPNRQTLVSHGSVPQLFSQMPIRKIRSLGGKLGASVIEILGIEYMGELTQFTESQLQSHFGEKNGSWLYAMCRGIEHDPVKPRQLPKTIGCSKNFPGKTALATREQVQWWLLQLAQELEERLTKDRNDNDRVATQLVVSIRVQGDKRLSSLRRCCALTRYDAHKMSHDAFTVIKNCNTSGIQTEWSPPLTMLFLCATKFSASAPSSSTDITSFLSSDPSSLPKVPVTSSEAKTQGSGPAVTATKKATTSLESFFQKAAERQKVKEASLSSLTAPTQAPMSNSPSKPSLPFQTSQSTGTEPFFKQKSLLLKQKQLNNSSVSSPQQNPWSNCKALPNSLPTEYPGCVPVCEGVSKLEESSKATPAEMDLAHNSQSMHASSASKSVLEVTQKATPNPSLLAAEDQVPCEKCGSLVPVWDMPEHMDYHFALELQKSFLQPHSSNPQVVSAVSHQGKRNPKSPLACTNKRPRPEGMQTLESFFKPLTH
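Fluorescent replication assay: 50 nM final substrate added after a 15 min room-temperature compound preincubation with 10 nM enzyme. Signal taken at 0 min and again at 10 min.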
POLB inh – inhibitors of human DNA polymerase beta; Potency, µM (top dose mostly 114 µM), without a hit: top-dose activity change, negative = inhibition, most hits filed as inhibitors; P06746; Pol beta primer extension/strand displacement, fluorescence kinetic; 1.3% of 340,000 active; note: % is set by controls: 0 for no effect and ±100 for the full control effect
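Values derive from four-parameter Hill fits of normalized kinetic data: reads at 0 and 10 min following addition of 50 nM substrate to 10 nM Pol beta preincubated 15 min with compound.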
The depositor's hits bear a star; ? = inconclusive; / = no result shown; [ ] = remark or other dose. Only some compounds are listed: those with a hit (about 2.4% of all), similar ones and a draw of the others. Calls come from the whole dose curve; as a rule, active = well fitted curve in the direction sought with a large enough effect; inconclusive = small, poorly fitted or top-dose-only effect, or another doubt; inactive = no such curve, though single readings can be large; an effect the other way counts as inactive or inconclusive. Potency is the fitted concentration of half-maximal effect.

SMILES | WRN inhibitor | POLI inh | Pol kappa inh | FEN1 inh | POLH inh | POLB inh
Cc1ccnc(NS(=O)(=O)c2ccc(NC(=O)c3cc(-c4ccc(Br)cc4)nc4ccccc34)cc2)n1 | ? | 45µM* | -32% | -12% | 35µM* | 79µM*
Cc1cccc(Oc2cc([N+](=O)[O-])cc3c2C(=O)Nc2ccccc2O3)c1 | 16% | 79µM* | -17% | -5% | ? | ?
O=c1[nH]c2ccc(S(=O)(=O)Nc3cc(Cl)ccc3O)cc2o1 | / | ? | ? | -6% | 89µM* | ?
CN(Cc1ccco1)C(=O)CCc1nc2sc3c(c2c(=O)[nH]1)CCCC3 | -23% | 45µM* | ? | -13% | ? | 8%
CC(=O)C(=Cc1ccc(-c2ccccc2)cc1)C(=O)c1ccccc1 | -8% | / | / | / | / | /
COc1cc(NC(=O)c2noc3c2CC(C(C)(C)C)CC3)cc(OC)c1OC (configuration not stated) | / | 19% | -3% | 7% | ? | -27%
O=C(CNC(=O)C(c1ccccc1)c1ccccc1)OCC(=O)c1ccc2ccccc2c1 | / | 10% | -9% | 13% | / | /
O=C(Nc1ccccc1)c1ccc2nc(-c3ccco3)c(-c3ccco3)nc2c1 | 40µM* | 40µM* | 45µM* | ? | ? | 20µM*
CCCCOc1ccc(C2OC34CCCCC3C(C#N)(C#N)C2(C#N)C(=N)O4)cc1 (configuration not stated) | ? | 16µM* | -34% | ? | ? | 1%
CCCN(C(=O)c1cc(-c2ccco2)nc2ccccc12)c1c(N)n(Cc2ccccc2)c(=O)[nH]c1=O | ? | 20µM* | -45% | -17% | 16µM* | /
CC[C@H](C)[C@H](NC(=O)[C@H](Cc1ccccc1)NC(=O)[C@H](CC(C)C)NC(=O)[C@H](CCSC)NC(=O)[C@H](CCC(=O)O)NC(=O)[C@H](CCC(=O)O)NC(=O)[C@H](CC(=O)O)NC(=O)[C@H](CO)NC(=O)[C@@H]1CCCN1C(=O)[C@H](CCCCN)NC(=O)[C@@H](N)[C@@H](C)O)C(=O)N[C@@H](Cc1ccc(O)cc1)C(=O)NCC(=O)N[C@@H](Cc1cnc[nH]1)C(=O)N[C@@H](Cc1ccc(O)cc1)C(=O)N[C@@H](CCCCN)C(=O)N[C@@H](CCC(N)=O)C(=O)N[C@@H](C)C(=O)N[C@H](C(=O)N[C@H](C(=O)NCC(=O)N[C@@H](CC(=O)O)C(=O)N[C@H](C(=O)N[C@@H](CC(N)=O)C(=O)N[C@H](C(=O)N[C@@H](CCC(=O)O)C(=O)N[C@@H](CCCNC(=N)N)C(=O)N1CCC[C@H]1C(=O)NCC(=O)N[C@@H](CCSC)C(=O)N[C@@H](CC(C)C)C(=O)N[C@@H](CC(=O)O)C(=O)N[C@@H](Cc1ccccc1)C(=O)N[C@H](C(=O)O)[C@@H](C)O)[C@@H](C)O)[C@@H](C)CC)C(C)C)[C@@H](C)O | / | / | 7%[60.1 µM] | / | / | /
Cc1ccc(NC(=O)/C(C#N)=C/c2ccc(-c3ccc(Cl)c(C(=O)O)c3)o2)cc1C | / | -23% | ? | -4% | -9% | -21%
C=CCn1c(SCCC)nc2ccccc2c1=O | / | 6% | -5% | 2% | / | /
COc1c2c(c(C)c3c1C(=O)OC3)O[C@@]1(C)CC[C@@]3(O)C(C)(C)OC(=O)CC[C@]3(C)[C@H]1C2 | -6%[11.6 µM] | ? | -37% | -8% | 45µM* | ?
O=C(NCCc1nc2ccccc2n1CCCOc1ccccc1)C1CCCCC1 | / | -10% | -3% | 2% | / | /
O=[N+]([O-])c1cc2c(cc1CN1CCN(CCOCCO)CC1)OCO2 | -2%[11.6 µM] | 7.9µM* | ? | ? | -2% | 19%
O=C1CCC[C@@H]2[C@@H](Cc3ccccc3)[C@@H](Nc3ccccc3)C[C@@H]3CCN1[C@@H]32 | / | -5% | 13% | -8% | / | /
Nc1ccc(C(=O)Nc2ccc(OC(F)(F)C(F)F)c(NC(=O)c3ccc(N)cc3)c2)cc1 | -21% | -7% | -15% | 6% | ? | 5%[57.1 µM]
CNCc1ccccc1Sc1cccc(O)c1 | -10% | 113% | -18% | -2% | 3% | 14%
O=C(CSc1n[nH]c(-c2ccccc2)n1)NC(=O)NCc1ccco1 | -21%[57.1 µM] | 45µM* | ? | -1% | ? | 35µM*
CCNc1ccc(S(=O)(=O)N(C)C)cc1NCC(=O)Nc1ccc(F)c(Cl)c1 | -12%[57.1 µM] | 89µM* | -10% | -5% | -17% | -26%
COc1ccc(C2CC(=O)N3CN(C4CCCCC4)CSC3=C2C#N)c(OC)c1 (configuration not stated) | / | 7.9µM* | -3% | -13% | -21% | 1%
COc1ccccc1OCCOc1ccc(/C=C2/C(=N)N3OC(C)=CC3=NC2=O)cc1OC | ? | 4% | -18% | -8% | 4µM* | 4%
CCOc1ccccc1-c1nc(-c2ccc(NC(=O)Cc3ccc(OC)cc3)cc2)no1 | -28%[57.1 µM] | ? | -21% | 2% | ? | 32µM*
N#C/C(=C\c1cccc(O)c1)C(=O)Nc1ccc2c(c1)OCCO2 | ? | 79µM* | 0% | -3% | -5% | -6%
SMILES | WRN inhibitor | POLI inh | Pol kappa inh | FEN1 inh | POLH inh | POLB inh
O=C(CSc1ccc(-c2nc3ccccc3[nH]2)cn1)Nc1ccc2c(c1)OCCO2 | -25% | ? | -5%[60.1 µM] | -21% | -15% | 18µM*
CC(C)Nc1nnc(SCc2cc(=O)n3ccsc3n2)s1 | -7% | ? | -18% | 2% | -17% | 32µM*
O=C(COC(=O)c1ccc([N+](=O)[O-])s1)Nc1ccc(F)cc1 | 27% | ? | -25% | -17% | ? | /
CC(C)c1nc2sc3c(SCC(=O)NCc4ccco4)ncnc3c2c2c1CCC2 | ? | ? | 79µM* | ? | 6.3µM* | 22µM*
O=C(CCN1CCc2ccccc2C(c2ccccc2)C1)c1ccc2c(c1)OCCO2 (configuration not stated) | 45µM* | ? | -8% | 17% | -17% | 1%
CN1CCN(c2ncnc3ccc(-c4ccc5c(c4)OCO5)cc23)CC1 | / | / | -6%[60.1 µM] | / | / | /
COc1ccc(C(=O)Nc2c(N)nc(SCC(=O)Nc3ccc(NC(C)=O)cc3)[nH]c2=O)cc1 | -29% | 79µM* | ? | -3% | ? | 35µM*
O=C1C[C@@H](c2ccc(O)c(O)c2)Oc2cc(O[C@H]3O[C@@H](CO)[C@H](O)[C@@H](O)[C@@H]3O)cc(O)c21 | / | / | 21µM* | / | / | /
CCOC(=O)c1c(S(=O)(=O)N2CCC(C(=O)NCc3ccccc3Cl)CC2)c(C)n(C)c1C | / | 12% | -5%[60.1 µM] | -3% | -22% | -16%
c1coc(-c2nc(-c3ccco3)c(-c3ccco3)nc2-c2ccco2)c1 | 20µM* | ? | 8.9µM* | 35µM* | 4µM* | 2.5µM*
CCOc1ccc(NC(=O)CSc2nnc3c(n2)[nH]c2ccc(S(=O)(=O)N(C)C)cc23)cc1 | / | 60% | -14% | -3% | / | /
O=C(Nc1ccccc1)c1ccccc1NS(=O)(=O)c1ccc(Cl)s1 | -3% | 3% | -3% | -2% | -12% | -22%
Cc1c(Cl)cccc1NC(=S)N1CCN(C(=O)c2ccco2)CC1 | -31% | 18% | 3% | 9% | -3% | 79µM*
Cc1c(Br)c(O)c(Br)c(O)c1/C=N/n1c(-c2ccccc2)n[nH]c1=S | 45µM* | 7.9µM* | 35µM* | 35µM* | 3.2µM* | 50µM*
CCN(CCO)c1nc(SC)nc2c1sc1nc(-c3ccco3)c3c(c12)CCC3 | -13% | ? | ? | -9% | -15% | 7.1µM*
CC1=NN(Cc2ccccc2)C(=O)C1 | 0%[57.1 µM] | 3.2µM* | -17% | ? | -12% | 43%
O=C(CSc1nnc(SCc2cccc3ccccc23)s1)N/N=C/c1c[nH]c2ccccc12 | -10% | 7% | 1% | 9% | -19% | 5%
C[C@H](NC(=O)/C(C#N)=C/c1ccc(O)c(O)c1)c1ccccc1 | / | ? | ? | / | 22µM* | 5%[57.1 µM]
O=C(CNC(=O)C1CCCCC1)OCCOc1ccccc1 | / | 52% | 1% | -1% | / | /
